Hit rate of the full screen: of about 330,000 compounds, about 1,800 (0.55%) were called active. Many of the other results were omitted from the sample, so actives are more common in it than they were. Unmarked numbers belong to inactive results. Rule as the data show it: active = growth inhibition above about 68%; inactive = the rest.
Experiment: growth inhibition of ugtP-null S. aureus, primary screen, RN4220 ugtP deletion, OD600 (AID 1259309);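 also: plate controls were untreated wells for no effect and antibiotic for full effect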
Conditions: 16 h, hits give high values

Row | SMILES | growth inhibition
1 | O=S(=O)([N-]c1nc2ccccc2nc1-[n+]1ccc(Cc2ccccc2)cc1)c1ccc(Br)s1 | 95.2% (active)
2 | CC(C)(C)Oc1ncc(Br)c(OC(C)(C)C)n1 | 2.82%
3 | NC(=O)C1CCN(C(=O)COc2cccc3cccnc23)CC1 | -13.3%
4 | C#CCNC(=O)C1=CC(c2csc3ccccc23)CC(OCCCCO)O1 (configuration not stated) | -11.2%
5 | CCOC(=O)N=C(NC(=O)Nc1ccc(C(=O)OCC)cc1)OC | 0.614%
6 | O=C(O)CC1(CC(=O)Nc2cccc(C(F)(F)F)c2)CCCC1 | -0.923%
7 | O=C(NN=Cc1ccncc1)c1cccc(NC(=O)c2ccc(Cl)cc2)c1 | -6.73%
8 | Cc1ccccc1N/C(SCc1ccc(Cl)cc1)=C(/C#N)C(N)=O | 84.4% (active)
9 | CC(=NNC(=O)c1c(C)nc2ccccn12)c1ccccc1F | 6.04%
10 | Cn1ccc(=Nc2ccc(NC(=O)c3ccc(N=c4ccn(C)c5ccc([N+](=O)[O-])cc45)cc3)cc2)cc1 | 99.6% (active)
11 | COC(=O)C1C[C@@]2(O)C(O)C(O)C(O)CC2N1Cc1cc(F)ccc1F (some centres not stated) | -1.93%
12 | N#Cc1ccc(CSc2ncccn2)cc1 | 7.1%
13 | O=C(NC(=S)Nc1cccc2c(O)cccc12)c1cccc(Br)c1 | 99.6% (active)
14 | CCc1nc(C)ccc1OCC(=O)N(CC)CC | 2.97%
15 | N#C/C(=C(/O)Cc1cccc2ccccc12)c1nc2ccccc2s1 | 88% (active)
16 | CC(C)NC(=O)CC(=O)NN=Cc1c(F)cccc1Cl | -1.54%
17 | CCn1c(SCCC(C)C)nnc1-c1c[nH]c2ccccc12 | -3.66%
18 | CCC(C)(C)c1ccc(OCC(=O)N(C)C)c(C(C)(C)CC)c1 | 93.1% (active)
19 | S=c1[nH]nc(-c2cccc(Cl)c2)n1N=Cc1ccc(-c2ccccc2Br)o1 | 27.2%
20 | CCOC(=O)C1(CCOc2ccccc2)CCN(Cc2cc(OC)cc(OC)c2)CC1 | 2.42%
21 | O=C(CN1CCCCCC1)Nc1ccc(Br)cc1Br | 4.57%

Row | SMILES | growth inhibition
22 | Cc1nnsc1C(=O)NN=Cc1ccccc1Cl | 0.586%
23 | CC(C)C(NC(=O)c1ccc(Cl)cc1)C(=O)O (configuration not stated) | 0.934%
24 | CC(C)NC(=O)N(C)CC1Oc2ccc(NC(=O)Nc3ccc(C(F)(F)F)cc3)cc2CC(=O)N(C(C)CO)CC1C (configuration not stated) | -1.09%
25 | O=C1/C(=C/c2cccs2)CCc2ccccc21 | 18.9%
26 | Cn1c(=O)[nH]c(=O)c2c1nc(N1CCCCC1)n2CC=NNc1ccc(C(=O)O)cc1 | 10.4%
27 | Cc1ccsc1C=NNC(=O)c1ccncc1 | -0.727%
28 | COc1cccc(C=NNC(=O)CSCC(=O)Nc2ccccc2)c1O | -4.58%
29 | CC(=NOC(=O)c1ccc(C)cc1)C(=O)c1ccc(Br)cc1 | 0.731%
30 | COc1ccc(C2NC(=O)c3ccccc3N2)cc1 (configuration not stated) | 6.04%
31 | CC(=NNC(=O)c1ccco1)c1ccc(NC(=O)C(F)(F)F)cc1 | 0.661%
32 | CC(=NOC(=O)c1ccc(F)cc1)c1sc(-c2ccccc2)nc1C | -1.32%
33 | COc1ccc(C(=O)Nc2cccc(/C=C(/CCC(=O)O)c3nc4ccccc4s3)c2)cc1 | -2.4%
34 | C/C(C=NNC(=O)CSc1nc2ccccc2n1C)=C\c1ccco1 | 3.58%
35 | CCN1/C(=C/c2ccc3ccc(C)cc3[n+]2CC)Sc2ccccc21 | 100% (active)
36 | COc1cc(C(=O)NN=Cc2cn(Cc3cccc(F)c3)c3ccccc23)ccc1O | -6.8%
37 | Cc1nnc(SCC(=O)NC2CCCC2)s1 | -2.03%
38 | CCOC(=O)COc1c(C=NO)cc(Cl)cc1OC | 1.74%
39 | COc1cc(C=Nn2c(C)nc3ccccc3c2=O)ccc1O | 2.48%
40 | N#CC(=NNc1ccc(Cl)cc1)C(=O)c1ccccc1 | 99.4% (active)
41 | COc1ccc(-c2cc(C3CCN(c4ncccc4[N+](=O)[O-])CC3)[nH]n2)cc1 | 100% (active)
42 | O=[N+]([O-])c1c(NCCO)cc(Sc2nc3ccccc3s2)c2nonc12 | 99.9% (active)

Row | SMILES | growth inhibition
43 | Fc1ccc(-c2ccc(C=Nn3cnnc3)o2)cc1 | 3.75%
44 | O=C(ON=Cc1ccc(N2CCCCC2)c([N+](=O)[O-])c1)c1c(F)cccc1F | -5.14%
45 | CC(C)CC(=O)NC(=S)Nc1ccc(F)cc1F | 86.4% (active)
46 | COc1cccc(C=NNc2ncnc(N)c2[N+](=O)[O-])c1OC | -0.174%
47 | CC(=O)Nc1ccc(C(=O)NN=CC2CC3C=CC2C3)cc1 (configuration not stated) | 9.12%
48 | CC(CC(=O)Nc1ccccn1)=NNC(=O)C(=O)Nc1cccc(C)c1 | 3.99%
49 | CC=C(C)C(=O)Nc1cccc(C2=NOC3(C2)CC(C(N)=O)N(C(=O)c2ccc(OC)cc2)C3)c1 (configuration not stated) | 0.227%
50 | COc1ccc(CNC(=O)CCN2C(=O)c3ccccc3C2=O)cc1 | 0.235%
51 | CCC(C)N1CCC2(CC1)N=c1c(c3c4c5c(C)c(O)c3c(O)c1=NC(=O)C(C)=CC=CC(C)C(O)C(C)C(O)C(C)C(OC(C)=O)C(C)C(OC)C=CO[C@@](C)(O5)C4=O)N2 (some centres not stated) | 99.6% (active)
52 | COc1ccc(C(=O)NN=Cc2ccc(OC(=O)c3cccc4ccccc34)c([N+](=O)[O-])c2)cc1 | 96.8% (active)
53 | O=C(NN=Cc1ccsc1)c1cc(-c2cccs2)nc2ccccc12 | -4.48%
54 | Brc1ccccc1C1Nc2cccc3cccc(c23)N1 | -4.74%
55 | Cc1ccc(OCC(=O)NNC(=S)NCc2ccccc2)cc1 | -11.7%
56 | O=C(Nc1ccc2ccccc2c1)Nc1ccc2snnc2c1 | 94.2% (active)
57 | COc1cc(NC=C2CC(=O)NC(C)=C2C#N)cc(OC)c1OC | -2.01%
58 | Cc1c(CCOC(=O)c2cc([N+](=O)[O-])ccc2Cl)sc[n+]1CCCCS(=O)(=O)[O-] | -10.2%
59 | Cc1nc2cc(NC(=O)Nc3cccc(F)c3)ccc2n1C | -1.04%
60 | C(=Nn1c2ccccc2c2ccccc21)c1ccccc1 | 11.7%
61 | CCc1nnc(NN=Cc2c(Cl)cccc2Cl)n1N | -4.51%
62 | COc1ccc2c(c1OC)CN1CCc3cc4c(cc3C1C2O)OCO4 (configuration not stated) | 15.5%

— PubChem BioAssay AID1259309 (ICCB-Longwood Screening Facility, Harvard Medical School, 2017)
